Results as given in PubChem BioAssay.
Calls of active or inactive are those of the source. Unless noted, no rule for the calls is given here.

Legend:
[1] = anti-His antibody binders, primary screen, artefact control for SMM control protein annotation, biochemical, small-molecule microarray, 635 nm fluorescence (AID 1128); settings: anti-His Alexa647 antibody binding, higher = more signal;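 also: score merges feature fluorescence with signal-to-noise for each printed compound spot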
[2] = system: Human papillomavirus type 1a E7 protein (residues 1-88); assay: HPV1a E7 small-molecule binders, primary screen, biochemical, small-molecule microarray, residues 1-88, 635 nm (AID 1129); settings: small-molecule microarray binding, fluorescence 635 nm; higher = more signal
[3] = biological target: Focal adhesion kinase 1 (Homo sapiens) (UniProt Q05397); assay: small-molecule microarray binders of FAK, primary screen, biochemical, 635/667 nm fluorescence, BSA, DTT (AID 1130); settings: PTK2 binding, 635 nm fluorescence, higher = more signal;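 also: composite of spot emission at 667 nm and signal to noise over triplicate slides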
[4] = system: Fibrinogen (Alexa647-labelled); assay: fibrinogen binders on compound microarrays, profiling panel, artefact control for SMM control-protein annotation, biochemical, small-molecule microarray, 635/667 nm fluorescence (AID 1131); settings: fibrinogen-A647 binding fluorescence, higher = more signal;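 also: z-score merges 667 nm fluorescence with per-spot signal-to-noise over triplicate slides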
[5] = biological target: Follistatin (Homo sapiens) (UniProt P19883); assay: follistatin binders on small-molecule microarrays, primary screen, biochemical, small-molecule microarray, 635/667 nm fluorescence (AID 1132); settings: FST binding, 635 nm fluorescence, higher = more signal
[6] = biological target: Fibroblast growth factor 2 (Homo sapiens) (UniProt P09038); assay: FGF2 binders on small-molecule microarrays, primary screen, biochemical, small-molecule microarray, 635/667 nm fluorescence (AID 1133); settings: small-molecule microarray binding, FGF2, fluorescence 635/667; higher = more signal
[7] = mitochondrial membrane potential change in A549 cells, profiling panel, cell-based, JC-1 fluorescence, basal, 24 h, 100 nL (AID 1138); settings: higher = more signal;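 also: A549 lung adenocarcinoma cells under basal conditions with no added stimulus; test concentration not given here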
Lefty1 = Lefty1 binders on small-molecule microarrays, primary screen, biochemical, small-molecule microarray, 635/667 nm fluorescence (AID 1139); settings: small-molecule microarray binding, fluorescence 635/667; higher = more signal
[8] = system: wheat germ agglutinin (Triticum aestivum), Alexa647-labelled; assay: wheat germ agglutinin binders on compound microarrays, profiling panel, artefact control for SMM control-protein annotation, biochemical, small-molecule microarray, 635/667 nm fluorescence (AID 1140); settings: WGA-A647 binding, 635 nm fluorescence, higher = more signal;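 also: score merges 667 nm feature emission with signal to noise over triplicate slides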
[9] = biological target: Luciferin 4-monooxygenase (Photinus pyralis) (UniProt P08659); assay: firefly luciferase enzyme inhibitors, primary screen, biochemical, luminescence, purified enzyme, 2006 set (AID 1141); settings: SteadyGlo luminescence, 30 min, higher = more signal, called active from +8 up or from −8 down;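 also: cell-free assay with purified firefly luciferase at 100 ng per well in PBS; test concentration not given here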
[10] = system: Wnt5a (protein binding on small-molecule microarray); assay: Wnt5a binders on small-molecule microarray, primary screen, biophysical, 635/667 nm fluorescence (AID 1142); settings: 635 nm fluorescence, higher = more signal;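 also: fluorescence read at 667 nm with signal to noise per printed feature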
[11] = cell viability in Huh7 cells, primary screen, cytotoxicity control for HCV replication inhibitor project, CellTiter-Glo luminescence, basal, 48 h (AID 1143); settings: Huh7 HCV replicon, higher = more signal, called active from +8 up or from −8 down;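 also: Huh7 hepatoma cells carrying a hepatitis C replication reporter with no stimulus; test concentration not given here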
[12] = P. aeruginosa biofilm formation inhibitors, primary screen, PAO1 strain, BacTiter-Glo luminescence, LB-PBS (AID 1144); settings: 12 h, higher = more signal
[13] = CREB reporter modulators without forskolin, primary screen, cell-based, PC12, CRE-LacZ reporter, unstimulated (AID 1145); settings: no forskolin, luminescence, 4.5 h, higher = more signal, called active from +8 up or from −8 down
[14] = CREB reporter modulators under forskolin, primary screen, cell-based, PC12, CRE-LacZ reporter, forskolin-stimulated (AID 1146); settings: luminescence, 4.5 h, higher = more signal, called active from +8 up or from −8 down;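 also: PC12 cells with 6xCRE LacZ reporter stimulated by forskolin 10 µM; beta-galactosidase reporter signal reflecting CREB driven transcription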
[15] = biological target: Streptavidin (Streptomyces avidinii) (UniProt P22629); assay: streptavidin binders on small-molecule microarray, primary screen, artefact control for SMM compound annotation, biophysical, 635/667 nm fluorescence (AID 1147); settings: streptavidin binding, higher = more signal;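 also: signal reflects streptavidin binding to arrayed compounds as a control protein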
[16] = small-molecule binders of probe aInhba, primary screen, biochemical, small-molecule microarray, 635/667 nm fluorescence (AID 1148); settings: higher = more signal;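 also: score merges 667nm spot fluorescence with signal-to-noise for antibody binding to printed compounds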
Torsin-1A (Homo sapiens) [17] = biological target: Torsin-1A (Homo sapiens) (UniProt O14656); assay: torsin A binders from cell lysate, primary screen, small-molecule microarray, wild-type, 635/667 nm (AID 1149); settings: COS7 hTOR1A-WT lysate, 635 nm fluorescence, higher = more signal
Torsin-1A (Homo sapiens) [18] = biological target: Torsin-1A (Homo sapiens) (UniProt O14656); assay: small-molecule binders of mutant TOR1A in lysate, primary screen, cell lysate, small-molecule microarray, COS7 lysate, 635/667 nm fluorescence (AID 1150); settings: COS7 hTOR1A mutant lysate, 635 nm fluorescence, higher = more signal;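 also: score pools 667 nm emission and signal to noise measuring lysate protein binding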
[19] = system: Sonic hedgehog protein (Shh); assay: small-molecule binders of Shh protein, primary screen, biochemical, small-molecule microarray, 635/667 nm fluorescence (AID 1151); settings: small-molecule microarray binding, 635 nm fluorescence; higher = more signal;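 also: Shh protein binding to compounds spotted on small-molecule microarray slides; score combines spot fluorescence intensity with signal-to-noise across triplicate slides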

Follistatin (Homo sapiens), sequence (P19883 whole entry, looked up): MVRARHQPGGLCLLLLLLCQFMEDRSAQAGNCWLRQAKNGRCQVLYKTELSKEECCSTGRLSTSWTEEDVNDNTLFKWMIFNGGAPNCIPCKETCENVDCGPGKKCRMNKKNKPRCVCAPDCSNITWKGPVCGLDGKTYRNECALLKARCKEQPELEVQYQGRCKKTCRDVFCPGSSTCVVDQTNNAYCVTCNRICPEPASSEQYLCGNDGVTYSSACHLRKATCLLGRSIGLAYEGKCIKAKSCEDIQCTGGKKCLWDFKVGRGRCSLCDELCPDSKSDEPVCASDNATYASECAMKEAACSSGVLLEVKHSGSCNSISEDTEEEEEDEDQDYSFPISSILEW
Torsin-1A (Homo sapiens), sequence (O14656 whole entry, looked up): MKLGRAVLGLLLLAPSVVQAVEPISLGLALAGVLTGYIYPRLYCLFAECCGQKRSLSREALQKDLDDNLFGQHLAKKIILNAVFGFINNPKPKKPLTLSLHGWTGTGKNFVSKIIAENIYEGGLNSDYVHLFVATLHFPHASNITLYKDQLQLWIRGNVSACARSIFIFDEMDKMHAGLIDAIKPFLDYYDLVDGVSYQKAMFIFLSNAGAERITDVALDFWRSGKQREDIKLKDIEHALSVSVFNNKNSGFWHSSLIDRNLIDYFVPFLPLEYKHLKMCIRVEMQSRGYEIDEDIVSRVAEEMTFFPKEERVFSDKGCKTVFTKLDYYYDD
Fibroblast growth factor 2 (Homo sapiens), sequence (P09038 whole entry, looked up): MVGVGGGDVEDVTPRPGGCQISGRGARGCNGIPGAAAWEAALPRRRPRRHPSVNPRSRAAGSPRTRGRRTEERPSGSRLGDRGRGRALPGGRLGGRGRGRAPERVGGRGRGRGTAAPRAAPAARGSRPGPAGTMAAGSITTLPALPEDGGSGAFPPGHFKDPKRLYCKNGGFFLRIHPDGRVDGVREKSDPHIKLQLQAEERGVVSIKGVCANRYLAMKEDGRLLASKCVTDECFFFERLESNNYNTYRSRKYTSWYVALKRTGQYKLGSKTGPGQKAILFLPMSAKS
Focal adhesion kinase 1 (Homo sapiens), sequence (Q05397 whole entry, looked up): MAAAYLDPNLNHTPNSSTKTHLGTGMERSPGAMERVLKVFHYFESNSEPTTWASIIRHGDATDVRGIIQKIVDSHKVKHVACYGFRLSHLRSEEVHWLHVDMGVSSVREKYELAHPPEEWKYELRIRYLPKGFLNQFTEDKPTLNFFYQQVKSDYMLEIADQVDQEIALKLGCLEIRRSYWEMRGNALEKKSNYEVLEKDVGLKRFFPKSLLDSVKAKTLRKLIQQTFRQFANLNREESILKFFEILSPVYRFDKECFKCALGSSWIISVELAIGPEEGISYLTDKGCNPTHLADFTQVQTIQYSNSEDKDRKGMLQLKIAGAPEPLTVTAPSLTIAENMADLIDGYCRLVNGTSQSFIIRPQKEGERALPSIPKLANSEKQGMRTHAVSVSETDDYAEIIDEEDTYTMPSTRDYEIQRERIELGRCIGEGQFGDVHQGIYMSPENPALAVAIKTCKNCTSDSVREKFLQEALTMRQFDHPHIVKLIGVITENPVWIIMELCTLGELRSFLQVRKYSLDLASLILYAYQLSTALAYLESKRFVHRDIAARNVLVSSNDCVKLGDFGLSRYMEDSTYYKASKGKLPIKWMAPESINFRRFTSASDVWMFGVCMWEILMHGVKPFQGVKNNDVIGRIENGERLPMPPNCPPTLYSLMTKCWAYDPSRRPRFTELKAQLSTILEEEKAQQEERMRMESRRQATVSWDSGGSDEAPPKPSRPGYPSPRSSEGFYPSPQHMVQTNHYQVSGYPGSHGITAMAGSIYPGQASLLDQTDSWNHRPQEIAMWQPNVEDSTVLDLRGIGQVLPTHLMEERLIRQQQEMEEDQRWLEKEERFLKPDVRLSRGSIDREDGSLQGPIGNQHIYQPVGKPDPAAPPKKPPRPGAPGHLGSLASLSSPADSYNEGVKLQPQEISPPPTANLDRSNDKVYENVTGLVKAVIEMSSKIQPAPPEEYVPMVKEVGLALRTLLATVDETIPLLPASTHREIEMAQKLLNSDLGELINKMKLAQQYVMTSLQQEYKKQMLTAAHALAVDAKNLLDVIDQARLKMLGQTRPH
Streptavidin (Streptomyces avidinii), sequence (P22629 whole entry, looked up): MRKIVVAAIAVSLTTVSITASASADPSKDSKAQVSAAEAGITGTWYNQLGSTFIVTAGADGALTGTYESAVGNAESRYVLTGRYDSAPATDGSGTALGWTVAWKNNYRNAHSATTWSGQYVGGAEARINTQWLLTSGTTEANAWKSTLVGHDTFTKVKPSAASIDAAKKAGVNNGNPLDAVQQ
Luciferin 4-monooxygenase (Photinus pyralis), sequence (P08659 whole entry, looked up): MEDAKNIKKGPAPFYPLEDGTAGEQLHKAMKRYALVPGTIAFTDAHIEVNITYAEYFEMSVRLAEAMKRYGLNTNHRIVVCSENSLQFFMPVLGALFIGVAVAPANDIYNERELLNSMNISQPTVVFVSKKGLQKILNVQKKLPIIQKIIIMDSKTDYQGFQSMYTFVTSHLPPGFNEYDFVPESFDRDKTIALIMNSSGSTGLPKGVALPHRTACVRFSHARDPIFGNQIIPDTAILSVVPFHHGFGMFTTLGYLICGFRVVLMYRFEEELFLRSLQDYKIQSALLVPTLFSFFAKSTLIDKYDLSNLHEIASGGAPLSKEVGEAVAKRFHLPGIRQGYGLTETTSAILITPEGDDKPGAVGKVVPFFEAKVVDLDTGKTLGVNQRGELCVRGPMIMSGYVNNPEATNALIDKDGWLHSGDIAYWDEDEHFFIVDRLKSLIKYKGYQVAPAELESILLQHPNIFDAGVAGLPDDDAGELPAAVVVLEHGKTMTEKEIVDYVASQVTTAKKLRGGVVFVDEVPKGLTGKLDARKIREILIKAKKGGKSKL

SMILES | composite z-score [1] | composite z-score [2] | composite z-score [3] | composite z-score [4] | composite z-score [5] | composite z-score [6] | z-score [7] | composite z-score (Lefty1) | composite z-score [8] | z-score [9] | composite z-score [10] | z-score [11] | z-score [12] | z-score [13] | z-score [14] | composite z-score [15] | composite z-score [16] | composite z-score (Torsin-1A (Homo sapiens) [17]) | composite z-score (Torsin-1A (Homo sapiens) [18]) | composite z-score [19]
COCCOC(=O)N1C(=O)[C@@]2(c3cc(C#CC4=CCCCC4)ccc31)[C@H](c1ccccc1OCCO)N1[C@H](c3ccccc3)[C@H](c3ccccc3)OC(=O)[C@H]1[C@@H]2C(=O)N1CCCCCCC1 | 0.778 | 1.22 | 0.724 | 0.767 | 1.24 | 1.14 | -0.433 | 0.277 | 0.405 | -0.22 (inactive) | 0.582 | -4.01 (inactive) | 0.727 (inactive) | -0.402 (inactive) | 0.207 (inactive) | 0.342 | -0.584 | 0.931 | 0.156 | 0.755
O=C(NCCCCCNC(=O)/C(Cc1ccccc1)=N/O)OCc1ccccc1 | 0.0971 | 0.0944 | 0.433 | 0.106 | 0.27 | 0.003 | 0.552 | 0.289 | -0.0398 | 0.209 (inactive) | -0.211 | -1.82 (inactive) | -1.37 (inactive) | 3.77 (inactive) | -1.44 (inactive) | 0.153 | -0.245 | 0.847 | -0.013 | -0.103
O=C1OCC=C[C@H]2OC34C=CCN(Cn5nnc6ccccc65)C(=O)[C@H]3N(CCCO)C(=O)[C@@H]4[C@@H]12 (stereo not given in full) | 0.21 | -0.603 | -0.506 | -1.3 | -0.537 | -0.241 | -0.842 | -0.618 | -0.43 | 0.314 (inactive) | -0.439 | -2.27 (inactive) | -1.17 (inactive) | -0.887 (inactive) | -0.247 (inactive) | -0.266 | -0.224 | 0.183 | -1.85 | 0.182
C[N+](C)(C)CCCCCCNC(=O)[C@H]1C[C@H]2C(=O)NCC(=O)N2[C@H]1c1ccc(O)cc1 | 2.46 | 0.996 | -0.0037 | 0.211 | 1.37 | 1.67 | -1 | 1.59 | 0.195 | 0.836 (inactive) | 0.119 | -0.274 (inactive) | 0.0567 (inactive) | -1.35 (inactive) | 0.444 (inactive) | -0.337 | -0.354 | 0.261 | 0.349 | 2.09
O=C1C2C=CC(C(O)c3ccc(Br)cc3)N(Nc3ccccc3F)C2C(=O)N1c1ccccc1 (stereo not given) | 2.57 | 0.992 | -0.312 | 0.967 | 0.0288 | -0.265 | 0.147 | -0.107 | 0.672 | 1.71 (inactive) | -0.0758 | -2.94 (inactive) | -1.76 (inactive) | -1.02 (inactive) | -0.0733 (inactive) | 0.738 | -0.204 | -0.423 | -0.0946 | -0.481
Cc1ccccc1C(O)C1C=CC2C(=O)N(C)C(=O)C2N1N(c1ccccc1)c1ccccc1 (stereo not given) | 1.13 | -0.298 | -0.128 | 0.354 | 0.799 | -0.0234 | 0.429 | -0.543 | 0.641 | -0.609 (inactive) | 0.613 | -0.0897 (inactive) | -0.588 (inactive) | -0.136 (inactive) | -0.0376 (inactive) | 0.115 | 1.15 | -0.0241 | 0.0289 | 0.188
CCCCCCc1nc(C2CC2)cc2c1[Si](C(C)C)(C(C)C)OC2 | -1.08 | -1.14 | -0.295 | 0.691 | -0.706 | -0.644 | -1.37 | -0.568 | -0.222 | 0.766 (inactive) | -0.306 | -2.44 (inactive) | -0.486 (inactive) | 1.59 (inactive) | 0.997 (inactive) | 0.312 | -0.261 | -0.522 | -0.751 | -0.694
COC(=O)C1=CC(CCCO)=CC(C2CC2)N(C)C=C1C(=O)OC (stereo not given) | -0.153 | -0.308 | 0.623 | -0.828 | -0.157 | -0.539 | 0.511 | -0.285 | 1.26 | 0.727 (inactive) | 0.0676 | -2.82 (inactive) | -1.59 (inactive) | -0.581 (inactive) | 0.214 (inactive) | -0.326 | -0.152 | 0.564 | 0.289 | -0.526
CCOc1cc(C(O)C2C=CC3C(=O)N(c4ccccc4)C(=O)C3N2Nc2ccc(C#N)cc2)ccc1O (stereo not given) | 1.29 | 0.161 | 0.471 | 0.961 | 0.765 | -0.667 | -0.00105 | 0.113 | 0.961 | -0.519 (inactive) | -0.162 | 0.423 (inactive) | -0.485 (inactive) | -0.525 (inactive) | 0.201 (inactive) | 0.999 | 0.288 | 0.258 | 0.115 | -0.373
OCC1CC(c2ccccc2)=NO1 (stereo not given) | 0.702 | -0.0937 | -0.219 | -0.327 | 0.5 | 0.774 | 0.875 | -0.0193 | -0.239 | -1.4 (inactive) | 0.111 | 0.414 (inactive) | -0.0165 (inactive) | 0.312 (inactive) | -0.295 (inactive) | 2.47 | -0.0405 | 0.99 | 0.322 | 0.0003
